Activity calls are given as the source filed them.
Experiments:
[1] = test system: Plasmodium falciparum Sir2 (PF13_0152, Sir2A); experiment: Plasmodium falciparum Sir2A binding compounds – biochemical, small-molecule microarray, 635 nm fluorescence, primary screen (AID 1098); conditions: fluorescence 635 nm, higher = more signal;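 further: score merges spot fluorescence intensity with its signal-to-noise ratio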
[2] = probe aDKK1 binding to arrayed compounds – biochemical, biotinylated probe, 635/667 nm fluorescence, primary screen (AID 1099); conditions: small-molecule microarray, higher = more signal;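 further: score merges 667nm spot fluorescence with signal to noise across triplicate slides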
[3] = probe aCHRDL2 binding to arrayed compounds – biochemical, biotinylated probe, 635/667 nm fluorescence, primary screen (AID 1100); conditions: small-molecule microarray, higher = more signal
[4] = change in splice reporter luminescence, either direction, cell-based, HEK293, spliceosome inhibition project, primary screen (AID 1101); conditions: HEK293 splicing luciferase reporter, 24 h, higher = more signal, called active from +8 up or from −8 down;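 further: HEK293 cells carrying a splicing-competent luciferase reporter gene; test concentration not given here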
[5] = target: Fibroblast growth factor 10 (Homo sapiens) (UniProt O15520); experiment: compounds binding fibroblast growth factor 10 – biochemical, small-molecule microarray, 635 nm fluorescence, primary screen (AID 1102); conditions: FGF10 binding, fluorescence 635 nm, higher = more signal
[6] = test system: glycogen synthase kinase-3 (GSK3A per assay name; protocol says GSK3B); experiment: compounds binding glycogen synthase kinase-3 – biochemical, small-molecule microarray, 635 nm fluorescence, GSK3A, primary screen (AID 1103); conditions: fluorescence 635 nm, higher = more signal; further: the record names both GSK3A and GSK3B
[7] = target: Epidermal growth factor receptor (Homo sapiens) (UniProt P00533); experiment: compounds binding epidermal growth factor receptor – biochemical, small-molecule microarray, 635 nm fluorescence, primary screen (AID 1104); conditions: EGFR binding, higher = more signal;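 further: score merges 667 nm emission intensity with spot signal to noise over triplicate slides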
[8] = target: Follistatin-related protein 3 (Homo sapiens) (UniProt O95633); experiment: compounds binding follistatin-related protein 3 – biochemical, small-molecule microarray, 635 nm fluorescence, primary screen (AID 1105); conditions: FSTL3 binding, higher = more signal;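 further: score merges emission near 667 nm and signal to noise per printed spot across three slides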
[9] = target: Dickkopf-related protein 1 (Homo sapiens) (UniProt O94907); experiment: small molecules binding DKK1 protein – biochemical, small-molecule microarray, 635 nm fluorescence scan, primary screen (AID 1106); conditions: higher = more signal;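 further: score merges emission near 667 nm with signal to noise over three replicate slides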
[10] = test system: Inhibin beta A chain (activin A); experiment: small molecules binding activin A – biochemical, small-molecule microarray, 635 nm fluorescence scan, primary screen (AID 1107); conditions: INHBA, higher = more signal;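 further: mouse activin A protein probed at 4.33 µg/mL on printed slides; score merges bound-protein fluorescence near 667 nm with spot signal-to-noise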
[11] = test system: Human papillomavirus type 1a protein E7 (residues 44-93); experiment: small molecules binding HPV E7 44-93 – biochemical, small-molecule microarray, residues 44-93, 635 nm fluorescence, primary screen (AID 1108); conditions: fluorescence 635 nm, higher = more signal;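 further: E7 fragment applied at 1 µg/mL in TBST for 1 h at 4 C; score combines spot fluorescence with its signal to noise ratio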
[12] = hepatitis C replication reporter changes, two-sided – Huh7 cells, luciferase reporter, HCV replication inhibitor project, primary screen (AID 1109); conditions: Huh7 HCV replicon luciferase reporter, 48 h; higher = more signal;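 further: huh7 hepatoma cells harbouring a luciferase neomycin HCV replicon reporter; luciferase luminescence as measure of HCV replicon replication; test concentration not given here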
[13] = target: Left-right determination factor 2 (Homo sapiens) (UniProt O00292); experiment: small molecules binding LEFTY2 protein – biochemical, small-molecule microarray, 635 nm fluorescence scan, primary screen (AID 1110); conditions: higher = more signal
[14] = target: Calmodulin-1 (Homo sapiens) (UniProt P0DP23); experiment: small molecules binding calmodulin-1 with EGTA – biochemical, small-molecule microarray, Cy5-labelled CALM1, profiling panel (AID 1111); conditions: Cy5-CALM1 binding fluorescence, higher = more signal;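 further: labelled calmodulin applied in Tris saline Tween buffer holding calcium plus EGTA and DTT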
[15] = target: Calmodulin-1 (Homo sapiens) (UniProt P0DP23); experiment: small molecules binding Ca-loaded calmodulin-1 – biochemical, small-molecule microarray, Cy5-labelled CALM1, plus calcium, artefact control for SMM control-protein annotation, profiling panel (AID 1112); conditions: Cy5-CALM1 binding fluorescence, higher = more signal;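 further: score merges spot fluorescence with signal to noise from triplicate slides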
[16] = probe aWnt5a binding to arrayed compounds – biochemical, biotinylated probe, 635/667 nm fluorescence, primary screen (AID 1113); conditions: small-molecule microarray, higher = more signal;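 further: score merges 667 nm fluorescence intensity with signal-to-noise per printed feature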
[17] = probe aShh binding to arrayed compounds – biochemical, biotinylated probe, 635/667 nm fluorescence, primary screen (AID 1114); conditions: small-molecule microarray, higher = more signal;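 further: probe is biotin-labelled aShh protein from a stem cell growth factor screen; measures binding of labelled protein to compounds printed on the slide; score merges feature fluorescence at 667 nm with signal-to-noise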
[18] = probe aNog binding to arrayed compounds – biochemical, biotinylated probe, 635/667 nm fluorescence, primary screen (AID 1115); conditions: small-molecule microarray, higher = more signal;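 further: probe is biotinylated aNog protein used at 0.15 µg/mL for 1 h at 4 C; z-score combines 667 nm fluorescence of each spot with its signal to noise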
[19] = target: Torsin-1A-interacting protein 1 (Homo sapiens) (UniProt Q5JTV8); experiment: compound microarray binding of lysate hLAP1 – cell lysate, small-molecule microarray, COS7 lysate, 635/667 nm fluorescence, primary screen (AID 1116); conditions: 635 nm fluorescence, higher = more signal
[20] = target: Alpha-bungarotoxin (Bungarus multicinctus) (UniProt P60615); experiment: compounds binding labelled alpha-BTX control protein – biochemical, small-molecule microarray, Alexa647 label, 635/667 nm fluorescence, artefact control for SMM control protein annotation, profiling panel (AID 1117); conditions: alpha-BTX-A647 binding fluorescence, higher = more signal
Alpha-bungarotoxin (Bungarus multicinctus), sequence (P60615 whole entry, looked up): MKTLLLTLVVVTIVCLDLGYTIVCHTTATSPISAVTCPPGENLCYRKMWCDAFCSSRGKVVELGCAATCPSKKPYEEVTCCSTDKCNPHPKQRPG

Epidermal growth factor receptor (Homo sapiens), sequence (P00533 whole entry, looked up): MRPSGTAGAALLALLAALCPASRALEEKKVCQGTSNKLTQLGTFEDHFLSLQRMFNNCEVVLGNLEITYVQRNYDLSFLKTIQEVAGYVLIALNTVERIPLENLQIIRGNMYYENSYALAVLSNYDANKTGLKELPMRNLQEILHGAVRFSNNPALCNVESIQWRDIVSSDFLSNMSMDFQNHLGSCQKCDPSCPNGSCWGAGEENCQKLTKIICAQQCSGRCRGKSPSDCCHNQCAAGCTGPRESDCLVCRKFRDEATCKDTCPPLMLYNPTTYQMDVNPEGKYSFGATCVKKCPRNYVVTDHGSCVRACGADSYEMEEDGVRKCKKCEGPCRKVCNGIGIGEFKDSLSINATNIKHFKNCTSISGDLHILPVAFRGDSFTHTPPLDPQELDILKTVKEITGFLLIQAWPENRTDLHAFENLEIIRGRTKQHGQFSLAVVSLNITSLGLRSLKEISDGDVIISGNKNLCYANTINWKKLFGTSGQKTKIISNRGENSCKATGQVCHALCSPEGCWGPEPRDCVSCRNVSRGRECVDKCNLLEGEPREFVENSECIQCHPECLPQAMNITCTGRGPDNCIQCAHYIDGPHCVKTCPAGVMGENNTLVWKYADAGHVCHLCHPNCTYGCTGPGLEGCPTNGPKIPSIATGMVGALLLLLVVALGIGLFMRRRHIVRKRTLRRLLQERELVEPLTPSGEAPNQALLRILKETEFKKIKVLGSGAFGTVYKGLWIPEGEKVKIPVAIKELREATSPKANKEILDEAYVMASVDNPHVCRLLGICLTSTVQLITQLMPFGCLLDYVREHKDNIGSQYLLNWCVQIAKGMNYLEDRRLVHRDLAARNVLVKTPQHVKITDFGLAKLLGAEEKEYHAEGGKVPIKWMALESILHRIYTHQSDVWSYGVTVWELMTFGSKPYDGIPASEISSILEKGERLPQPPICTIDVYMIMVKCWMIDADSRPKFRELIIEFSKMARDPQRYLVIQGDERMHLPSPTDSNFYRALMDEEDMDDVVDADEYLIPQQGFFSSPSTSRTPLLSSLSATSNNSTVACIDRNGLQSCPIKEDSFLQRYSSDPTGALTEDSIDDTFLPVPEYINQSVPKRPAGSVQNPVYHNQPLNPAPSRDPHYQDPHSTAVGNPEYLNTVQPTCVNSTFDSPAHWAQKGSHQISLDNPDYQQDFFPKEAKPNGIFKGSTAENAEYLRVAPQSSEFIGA
Left-right determination factor 2 (Homo sapiens), sequence (O00292 whole entry, looked up): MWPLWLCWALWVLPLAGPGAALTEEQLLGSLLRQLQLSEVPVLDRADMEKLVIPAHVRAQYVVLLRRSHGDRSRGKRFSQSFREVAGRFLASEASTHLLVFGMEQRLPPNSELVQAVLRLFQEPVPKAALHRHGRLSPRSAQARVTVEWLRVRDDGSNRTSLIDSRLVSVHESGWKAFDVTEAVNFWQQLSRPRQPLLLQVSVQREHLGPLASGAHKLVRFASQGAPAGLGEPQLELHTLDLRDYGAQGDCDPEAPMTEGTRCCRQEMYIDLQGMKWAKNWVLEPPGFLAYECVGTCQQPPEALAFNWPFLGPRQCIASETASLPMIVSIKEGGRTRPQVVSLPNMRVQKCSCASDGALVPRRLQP
Dickkopf-related protein 1 (Homo sapiens), sequence (O94907 whole entry, looked up): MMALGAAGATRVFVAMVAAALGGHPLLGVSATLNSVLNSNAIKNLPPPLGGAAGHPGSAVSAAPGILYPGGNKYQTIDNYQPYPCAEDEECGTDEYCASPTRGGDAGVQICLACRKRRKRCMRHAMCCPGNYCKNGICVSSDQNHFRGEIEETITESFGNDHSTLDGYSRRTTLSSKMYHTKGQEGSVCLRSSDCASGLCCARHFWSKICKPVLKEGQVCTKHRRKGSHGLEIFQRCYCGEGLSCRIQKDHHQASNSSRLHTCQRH
Fibroblast growth factor 10 (Homo sapiens), sequence (O15520 whole entry, looked up): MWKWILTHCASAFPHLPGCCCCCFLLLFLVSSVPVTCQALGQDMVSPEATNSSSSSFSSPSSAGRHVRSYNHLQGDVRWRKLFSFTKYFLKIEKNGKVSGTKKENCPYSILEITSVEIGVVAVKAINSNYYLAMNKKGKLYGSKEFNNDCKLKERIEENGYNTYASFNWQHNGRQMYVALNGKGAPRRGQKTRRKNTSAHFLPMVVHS
Torsin-1A-interacting protein 1 (Homo sapiens), sequence (Q5JTV8 whole entry, looked up): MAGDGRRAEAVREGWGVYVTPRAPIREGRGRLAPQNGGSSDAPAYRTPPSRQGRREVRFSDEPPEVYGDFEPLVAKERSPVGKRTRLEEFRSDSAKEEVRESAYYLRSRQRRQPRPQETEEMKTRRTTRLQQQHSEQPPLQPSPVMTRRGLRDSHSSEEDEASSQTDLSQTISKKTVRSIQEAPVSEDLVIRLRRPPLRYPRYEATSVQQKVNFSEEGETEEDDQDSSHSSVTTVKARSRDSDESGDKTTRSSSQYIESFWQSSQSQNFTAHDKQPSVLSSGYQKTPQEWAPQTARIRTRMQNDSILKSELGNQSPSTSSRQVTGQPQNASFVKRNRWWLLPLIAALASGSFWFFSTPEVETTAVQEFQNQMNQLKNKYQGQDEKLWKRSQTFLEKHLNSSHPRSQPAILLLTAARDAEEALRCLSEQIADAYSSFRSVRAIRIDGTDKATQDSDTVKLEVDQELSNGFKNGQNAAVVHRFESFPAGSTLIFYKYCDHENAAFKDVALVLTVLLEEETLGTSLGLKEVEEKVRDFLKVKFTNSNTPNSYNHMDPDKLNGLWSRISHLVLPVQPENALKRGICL
Follistatin-related protein 3 (Homo sapiens), sequence (O95633 whole entry, looked up): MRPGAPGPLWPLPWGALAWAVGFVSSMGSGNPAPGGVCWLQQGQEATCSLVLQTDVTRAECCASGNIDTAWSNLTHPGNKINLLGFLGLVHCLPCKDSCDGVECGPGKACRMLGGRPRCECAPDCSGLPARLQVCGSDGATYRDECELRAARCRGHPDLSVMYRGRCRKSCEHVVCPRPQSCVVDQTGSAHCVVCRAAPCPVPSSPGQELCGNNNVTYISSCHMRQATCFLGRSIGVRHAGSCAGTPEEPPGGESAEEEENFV

Structure (SMILES) | composite z-score [1] | composite z-score [2] | composite z-score [3] | z-score [4] | composite z-score [5] | composite z-score [6] | composite z-score [7] | composite z-score [8] | composite z-score [9] | composite z-score [10] | composite z-score [11] | z-score [12] | composite z-score [13] | composite z-score [14] | composite z-score [15] | composite z-score [16] | composite z-score [17] | composite z-score [18] | composite z-score [19] | composite z-score [20]
CN(C)CCCCCCNC(=O)[C@H]1C[C@H]2C(=O)N3CCC[C@H]3C(=O)N2[C@H]1c1ccc(O)cc1 | 1.42 | 0.11 | 0.0341 | -0.8 (inactive) | 1.28 | 1.35 | 1.6 | 1.44 | 1.25 | 1.08 | 1.12 | 1.42 | 1.44 | -1.17 | -2.33 | -0.0598 | 0.178 | 0.0459 | 1.29 | 0.73
COC(=O)[C@@]1(Cc2ccc(F)cc2)[C@H]2c3cc(C(=O)N4CCCC4)n(CCCNc4ncc(C(F)(F)F)cc4Cl)c3C[C@H]2CN1C(=O)c1ccccc1 | 0.913 | 1.43 | 1.05 | -2.38 (inactive) | 0.137 | -0.548 | 0.23 | -0.142 | -0.808 | 1.17 | 1.39 | -1.48 | -0.386 | 1.59 | 0.868 | -0.0107 | 0.831 | 1.37 | 0.679 | 0.493
COC(=O)[C@@]1(Cc2ccc(OC)cc2)[C@H]2c3cc(C(=O)N(C)C)n(Cc4ccc(S(C)(=O)=O)cc4)c3C[C@H]2CN1C(=O)c1ccccc1 | 1.29 | 0.511 | 0.573 | -0.109 (inactive) | -0.0911 | 0.904 | -0.0743 | 1.08 | 0.0527 | 1.16 | 1.41 | -1.63 | -0.0612 | 1.36 | 0.798 | -0.242 | -0.405 | -0.21 | 1.28 | -0.0416
COc1cc2c(cc1OC)CN(C(=O)[C@@H]1[C@H]3C(=O)O[C@H](c4ccccc4)[C@H](c4ccccc4)N3[C@H](c3ccc(O)cc3)[C@@]13C(=O)Nc1ccccc13)CC2 | 1.66 | -0.22 | 0.104 | -0.764 (inactive) | 0.397 | 1 | -0.0444 | 0.346 | 0.27 | -0.131 | 1.39 | -1.74 | 0.0147 | 0.457 | 0.603 | -0.154 | -0.167 | -0.321 | 0.688 | 1.74
COc1ccc([Si](C)(C)[C@@H]2[C@@H](CC(=O)N3CCC[C@H]3CO)O[C@]3(C(=O)N(c4ccccc4)c4ccccc43)[C@H]2C)cc1 | 0.977 | 0.0231 | -0.169 | -2.29 (inactive) | 0.613 | 1.23 | 0.501 | 1.4 | 0.85 | 0.748 | 1.36 | -0.417 | 0.751 | 0.528 | -0.143 | -0.124 | 0.0328 | -0.0047 | 0.691 | 1.09
COc1ccc(C(O)C2C=CC3C(=O)N(Cc4ccccc4)C(=O)C3N2n2cnnc2)cc1OCc1ccccc1 (stereo not given) | 0.504 | -0.0756 | 0.432 | -1.91 (inactive) | -0.245 | 0.332 | -0.283 | 0.308 | -0.192 | 0.586 | 0.958 | -1.04 | -0.355 | 0.0367 | -0.485 | -0.096 | -0.18 | 0.393 | 0.383 | 0.161
